Screening data from PubChem BioAssay.
TDP-43 tox inh = TDP-43 toxicity inhibition in yeast | yeast TDP-43 toxicity rescue, BacTiter-Glo growth, 24 h | Potency, µM (doses to about 46.1 µM), hits mostly activators | 45,000 tested, 0.45% active | AID 1347073; active = well fitted activation curve with a large enough effect; also: 0% is about no effect; nearly all actives have a fitted effect of over 55% in size
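TDP-43-expressing yeast, pregrown in raffinose, seeded at OD600 0.02 in galactose medium with compound for 24 hr at 30 deg C. Growth read by BacTiter-Glo luminescence, so rescue of toxicity appears as activation.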
Starred values were filed as active, the others as inactive; i = inactive. The sample as a whole holds a higher share of hits than the screen did. Potency is read from the fitted curve at half-maximal effect.

SMILES	TDP-43 tox inh
CNc1cncc(-c2ccc(OC)c(OC)c2)n1	11µM*
Cc1cc(OCC(=O)Nc2cc(-c3nc4ccccc4[nH]3)ccc2C)ccc1Cl	i
COc1ccc(-c2[nH]ncc2C(=O)NCc2ccccc2C)cc1	i
CC(=O)Nc1ccc(NC(=O)C2Cc3c(-c4cccc(C(C)=O)c4)ccnc3O2)cc1 (stereo not drawn)	i
CC(OC(=O)c1cnc2ccccc2n1)c1ccccc1Cl (stereo not drawn)	i
CSc1nnc2c(n1)OC(c1cccc(O)c1Cl)Nc1ccccc1-2 (stereo not drawn)	i
CC(CC(=O)Nc1ccc2c(c1)c(=O)n(C)n2Cc1ccc(F)cc1)c1ccccc1 (stereo not drawn)	i
Cc1ccc(Cl)cc1NC(=O)Cn1c(=O)oc2cc(S(=O)(=O)N3CCCC3)ccc21	i
O=C(CSCc1ccc(Cl)cc1)Nc1ccccc1O	i
CCN(C(=O)Cn1c(=O)oc2cc(S(=O)(=O)N3CCCC3)ccc21)c1cccc(C)c1	i
Cc1cc(C(=O)N2CCCC(C)(C(=O)NS(=O)(=O)C3CC3)C2)nn1C(C)(C)C (stereo not drawn)	i
COC(=O)c1ccc(COc2ccc(/C=N/O)cc2OC)o1	i
COc1cc(OC)cc(C(=O)N[C@H](C(=O)Nc2nc(-c3ccc(F)c(F)c3)cs2)C(C)C)c1	i
Cc1nn(-c2ccccc2)c(OC(=O)C(C)C)c1Sc1ccc(Cl)cc1	i
Cc1ccc(NC(=O)COc2ccc(-c3nn(C)c(=O)c4ccccc34)cc2)c(C)c1	i
CCOC(=O)c1sc(NC(=O)C(C)Oc2ccc(OC)cc2)c(C(=O)OCC)c1C (stereo not drawn)	i
COc1ccccc1-c1c(C)nn2c(C(F)(F)F)cc(-c3ccccc3)nc12	i
Cc1cc([N+](=O)[O-])ccc1NCc1ccccc1[N+](=O)[O-]	i
Cc1cc(C)c2c(n1)nn1c(C)c(CCC(=O)Nc3ccc(C)c(Cl)c3)c(C)nc21	i
CCOC(=O)Cc1ccc(NC(=O)NC(C)c2c(-n3cccc3)sc(C)c2C)cc1 (stereo not drawn)	i
CCN(CC)c1ccc(/C=C/C(=O)c2ccc(Br)cc2)cc1	i
COc1ccc(C(C)(O)c2nc(-c3ccc4c(c3)OCO4)cs2)cc1 (stereo not drawn)	13µM*
CCCCN(CC)CCCNC(=O)C1CCN(c2nc3ccc(CC)cc3s2)CC1	i
CCCN(CC(=O)Nc1ccccc1Br)CC(=O)Nc1ccc(F)c(F)c1F	11µM*
O=C(Cn1c(=O)c2sccc2n(CC(=O)Nc2ccc(Cl)cc2Cl)c1=O)NCCc1ccccc1	i
SMILES	TDP-43 tox inh
CCOC(=O)NC(=S)Nc1cccc(NC(=S)NC(=O)OCC)c1	i
Cc1ccccc1C(=O)Nc1nnc([C@@H]2C[C@H](O)[C@@H](CO)O2)s1	i
Cc1nn(-c2ccccc2)c(N)c1Sc1ccc([N+](=O)[O-])cc1	14µM*
c1ccc(-c2cc3nc(NCc4cccs4)ccn3n2)cc1	i
O=C(Nc1ccc(N2CCOCC2)cc1)c1ccc(Br)o1	i
Cc1cc(C)c(C#N)c(SCC(O)COc2ccc(Br)cc2)n1 (stereo not drawn)	13µM*
O=C(O)C(NS(=O)(=O)c1ccc(F)cc1)c1ccccc1 (stereo not drawn)	i
O=C(O)Cc1sc(Nc2ccc(Cl)cc2)nc1-c1cccs1	i
CCOC(=O)C1(C)CCCN(C(=O)CCc2ccccc2)C1 (stereo not drawn)	i
COc1ccccc1N1CCN(c2c3c(nc4nncn24)CCC3)CC1	i
COc1ccc(CC(=O)Nc2nc(-c3ccc(OC)c(OC)c3)cs2)cc1OC	i
O=C(NCC1CCOCC1)c1cccc2c(-c3cccnc3)coc12	i
COc1ccc(-c2[nH]ncc2C(=O)NCc2ccccc2OC)cc1	i
CCc1cccc(CC)c1N(COC)C(=O)Cn1c(C)nc2ccccc21	i
Cc1ccccc1-c1cnn(-c2cccc([N+](=O)[O-])c2)c1N	13µM*
S=c1[nH]cnc2scc(-c3ccc(Br)cc3)c12	i
COCc1cc(C)nc2sc(C(=O)Nc3cc(C)ccc3F)c(N)c12	i
CCCOc1ccc(C(=O)Nc2ccc3oc(-c4ccncc4)nc3c2)cc1	i
O=C1COc2cc(S(=O)(=O)NCc3ccco3)c(Cl)cc2N1	i
C(=N\n1cnnc1)/c1ccc(-c2ccccc2)cc1	11µM*
CCOc1ccccc1NC(=O)N(Cc1ccc(F)cc1)C1CCN(CC)CC1	i
O=C(/C=C/c1ccncc1)c1ccc2c(c1)OCCO2	i
COc1cc(OC)cc(C(=O)OCc2ccc([N+](=O)[O-])cc2)c1	i
COc1cccc(C(C)(O)c2nc(-c3ccc(OC)nc3)cs2)c1 (stereo not drawn)	18µM*
O=C(COC(=O)CNC(=O)c1ccccc1)NC1CCCCC1	i
COc1ccc(-c2nc(CNS(=O)(=O)c3ccc(C)cc3)cs2)cc1	i
COc1c(OC(C)=O)ccc(/C=C/c2ccc3cccc(OCc4ccccc4)c3n2)c1[N+](=O)[O-]	i
CN(C)C(=O)c1ccc2c(c1[N+](=O)[O-])C(=O)c1ccccc1C2=O	10µM*
CN1CCN(c2cc(-c3cccc(C(=O)O)c3)nc3ccnn23)CC1	i
COC(=O)c1ccc(N2C(=O)CC(N3CCOCC3)C2=O)cc1 (stereo not drawn)	16µM*
